# Literature values, collected in PubChem BioAssay AID977611.
# Out of some 3,900 compounds screened, about 3,900 (100%) were called active. No cut-off is given here; in the data, nearly all actives have Kd up to about 4200 µM. The set was probably picked from earlier hits. Some of the results follow. Where a SMILES comes first, the peptide text is derived from it. Non-standard residues stand in square brackets, D forms with d. Square brackets hold non-standard residues; d marks the D form. Residues, ends and D or L forms follow the SMILES beside them. Peptide text beside a SMILES is read from it. [ ]: non-standard residue; d: D form. The star is where a group is joined. Lys(Me3) = C[N+](C)(C)CCCC[C@H](N)C(=O)O; Orn(CH(NH2)2) = NC(N)NCCC[C@H](N)C(=O)O; X1 = C[C@H](Cc1ccc(O)cc1)N*; Nva = CCC[C@H](N)C(=O)O
# Assay: PubChem AID 977611
# Conditions: PDB protein-ligand complexes, literature Kd
compound,measurement,setting,value
CC[C@H](C)[C@H](NC(=O)[C@H](C)NC(=O)[C@H](CC(C)C)NC(=O)[C@H](CCC(N)=O)NC(=O)[C@H](CCCNC(N)N)NC(=O)CNC(=O)[C@@H](NC(=O)[C@H](CCC(N)=O)NC(=O)CN)C(C)C)C(=O)N[C@H](C(=O)NCC(=O)N[C@@H](CC(=O)O)C(=O)N[C@@H](CC(=O)O)C(=O)N[C@H](C(=O)N[C@@H](CC(N)=O)C(=O)N[C@@H](CCCNC(N)N)C(=O)O)[C@@H](C)CC)[C@@H](C)CC,Kd,"protein: BCL-XL, PDB entry 1bxl",0.34 µM (active)
CC[C@H](C)[C@H](NC(=O)[C@H](CCC(=O)O)NC(=O)[C@H](CCC(=O)O)NC(=O)[C@@H](N)CC(=O)O)C(=O)N[C@@H](CCC(=O)O)C(=O)N[C@@H](CCCNC(N)N)C(=O)N[C@@H](CCC(N)=O)C(=O)N[C@@H](CC(C)C)C(=O)N[C@@H](CCCCN)C(=O)N[C@@H](C)C(=O)N[C@@H](CC(C)C)C(=O)NCC(=O)N[C@H](C(=O)N[C@@H](CC(=O)O)C(=O)O)C(C)C (H-DEEIE[Orn(CH(NH2)2)]QLKALGVD-OH),Kd,"protein: Vacuolar protein sorting-associating protein 4B, PDB entry 2jqk",402 µM (active)
CC[C@H](C)[C@H](NC(=O)[C@@H](N)CCCNC(N)N)C(=O)N[C@@H](CO)C(=O)N[C@@H](C)C(=O)N[C@@H](CC(=O)O)C(=O)N[C@@H](C)C(=O)N[C@@H](CCSC)C(=O)N[C@@H](CCSC)C(=O)N[C@@H](CCC(N)=O)C(=O)N[C@@H](C)C(=O)N[C@@H](CC(C)C)C(=O)N[C@@H](CC(C)C)C(=O)NCC(=O)N[C@@H](C)C(=O)N[C@@H](CCCNC(N)N)C(=O)N[C@@H](C)C(=O)N[C@@H](CCCCN)C(=O)O (H-[Orn(CH(NH2)2)]ISADAMMQALLGA[Orn(CH(NH2)2)]AK-OH),Kd,"protein: Regulatory Domain of Human Cardiac Troponin C and Ca2+, PDB entry 2krd",2000 µM (active)
same,Kd,"protein: human Cardiac Troponin-C(cNTnCCa2+), PDB entry 1mxl",154 µM (active)
CSCC[C@H](NC(=O)CNC(=O)[C@H](C)NC(=O)[C@@H](N)CCC(=O)O)C(=O)N[C@H](C(=O)N[C@@H](CC(C)C)C(=O)NCC(=O)N[C@@H](C)C(=O)N[C@@H](CCCNC(N)N)C(=O)N[C@@H](CCCCN)C(=O)N[C@@H](CC(C)C)C(=O)N[C@@H](CCCCN)C(=O)N[C@@H](CCCCN)C(=O)N[C@@H](CC(C)C)C(=O)NCC(=O)O)[C@@H](C)O (H-EAGMTLGA[Orn(CH(NH2)2)]KLKKLG-OH),Kd,"protein: Importin subunit alpha-2, PDB entry 3btr",5 µM (active)
COc1ccc2c(c1OC)CN(C)c1c-2ccc2cc3c(cc12)OCO3,Kd,"protein: Chitinase A, PDB entry 3arw",0.7 µM (active)
O=C(O)[C@@H]1COc2ccccc2O1,Kd,"protein: Pantothenate synthetase (T2A, E77G mutation), PDB entry 4de5",700 µM (active)
same,Kd,"protein: Pantothenate synthetase (T2A, E77G mutation), PDB entry 4g5f",900 µM (active)
CC(C)C[C@H](NC(=O)[C@H](CCC(N)=O)NC(=O)[C@H](CS)NC(=O)[C@H](CO)NC(=O)[C@@H](N)CC(C)C)C(=O)N[C@@H](Cc1ccc(O)cc1)C(=O)N[C@@H](CCC(N)=O)C(=O)N[C@@H](CCCNC(N)N)C(=O)O (H-LSCQLYQ[Orn(CH(NH2)2)]-OH),Kd,"protein: Thymidylate synthase, PDB entry 3n5e",0.151 µM (active)
CC(=O)NCCCC[C@H](NC(=O)[C@H](CCCNC(N)N)NC(=O)CNC(=O)[C@H](Cc1ccc(O)cc1)NC(=O)[C@@H](N)CO)C(=O)N[C@@H](CCCCN)C(=O)N[C@@H](CCCNC(N)N)C(=O)N[C@@H](CCCNC(N)N)C(=O)N[C@@H](CCC(N)=O)C(=O)N[C@@H](CCCNC(N)N)C(=O)N[C@@H](CS)C(=O)O (H-SYG[Orn(CH(NH2)2)]K(Ac)K[Orn(CH(NH2)2)][Orn(CH(NH2)2)]Q[Orn(CH(NH2)2)]C-OH),Kd,"protein: p300/CBP-associated factor (PCAF), PDB entry 1jm4",10 µM (active)
CC(C)C[C@H](NC(=O)[C@H](CCCNC(N)N)NC(=O)[C@H](CCC(N)=O)NC(=O)[C@H](Cc1ccc(O)cc1)NC(=O)[C@@H](N)CC(=O)O)C(=O)O (H-DYQ[Orn(CH(NH2)2)]L-OH),Kd,"protein: AP-3 complex subunit mu-1, PDB entry 4ikn",14 µM (active)
CC(C)[C@H](NC(=O)[C@H](CC(=O)O)NC(=O)[C@@H](NC(=O)[C@H](CC(=O)O)NC(=O)[C@H](CO[P+](O)(O)O)NC(=O)[C@@H](N)CC(=O)O)[C@@H](C)O[P+](O)(O)O)C(=O)N[C@@H](CCC(=O)O)C(=O)N[C@@H](CCC(=O)O)C(=O)O,Kd,"protein: DNA topoisomerase 2-binding protein 1, PDB entry 3ueo",94 µM (active)
CSCC[C@H](NC(=O)[C@H](CCCNC(N)N)NC(=O)[C@H](CO)NC(=O)[C@H](C)N)C(=O)N[C@@H](CCC(=O)O)C(=O)N[C@@H](CCC(=O)O)C(=O)N[C@H](C(=O)N[C@@H](CC(=O)O)C(=O)O)C(C)C (H-AS[Orn(CH(NH2)2)]MEEVD-OH),Kd,"protein: Protein UNC-45, PDB entry 4i2z",13.5 µM (active)
CSCC[C@H](N)C(=O)N[C@@H](C)C(=O)N[C@@H](CO)C(=O)O (H-Met-Ala-Ser-OH),Kd,"protein: human-like mitochondrial peptide deformylase (G47C, L112E mutant), PDB entry 4je8",6.1 µM (active)
H-AEDDVE-OH,Kd,"protein: AH RECEPTOR-INTERACTING PROTEIN, PDB entry 4apo",12.3 µM (active)
CSCC[C@H](NC(=O)[C@H](CCC(=O)O)NC(=O)[C@@H](NC(=O)[C@H](CC(=O)O)NC(=O)[C@H](C)N)[C@@H](C)O)C(=O)N[C@@H](CCC(=O)O)C(=O)N[C@@H](CCC(=O)O)C(=O)N[C@H](C(=O)N[C@@H](CC(=O)O)C(=O)O)C(C)C (H-ADTEMEEVD-OH),Kd,"protein: TPR repeat-containing protein associated with Hsp90, PDB entry 2lsv",5.41 µM (active)
CC(=O)N[C@@H](CC(=O)O)C(=O)N[C@@H](CCC(=O)O)C(=O)N[C@H](C(=O)N[C@@H](CC(=O)O)[C@@H](C)O)C(C)C,Kd,"protein: Procaspase-3 (D175A mutation), PDB entry 4jr0",0.0063 µM (active)
CCC[C@H](NC(=O)[C@@H](N)CO)C(=O)N[C@@H](CCSC)C(=O)N[C@@H](C)C(=O)N[C@@H](CCC(=O)O)C(=O)N[C@H](C(=O)N[C@@H](CC(=O)O)C(=O)O)C(C)C (H-S[Nva]MAEVD-OH),Kd,"protein: AH RECEPTOR-INTERACTING PROTEIN, PDB entry 4aif",14.4 µM (active)
CC(C)C[C@H](NC(=O)[C@H](CCC(=O)O)NC(=O)CNC(=O)[C@@H](NC(=O)[C@H](CO[P+](O)(O)O)NC(=O)[C@@H]1CCCN1C(=O)[C@H](CC(=O)O)NC(=O)[C@@H](NC(=O)[C@H](CCC(=O)O)NC(=O)[C@@H](N)CCCCN)C(C)C)[C@@H](C)O)C(=O)N[C@@H](CCC(N)=O)C(=O)O,Kd,"protein: Kelch-like ECH-associated protein 1, PDB entry 3wdz",0.12 µM (active)
CC(C)C[C@H](NC(=O)[C@H](CCCNC(N)N)NC(=O)[C@@H](N)CCCNC(N)N)C(=O)N[C@@H](CCC(N)=O)C(=O)N[C@@H](CCCCN)C(=O)NCC(=O)N[C@@H](CC(N)=O)C(=O)N[C@@H](CC(C)C)C(=O)N1CCC[C@H]1C(=O)N[C@H](C(=O)N[C@@H](CCCNC(N)N)C(=O)O)C(C)C (H-[Orn(CH(NH2)2)][Orn(CH(NH2)2)]LQKGNLPV[Orn(CH(NH2)2)]-OH),Kd,"protein: ERK2, PDB entry 2fys",44 µM (active)
CSCC[C@H](NC(=O)[C@@H]1CCCN1C(=O)[C@@H](N)[C@@H](C)O)C(=O)N[C@H](C(=O)N[C@@H](CC(N)=O)C(=O)N[C@@H](CCCNC(N)N)C(=O)N[C@@H](CCC(=O)O)C(=O)N[C@@H](CC(N)=O)C(=O)N[C@@H](CCCCN)C(=O)O)C(C)C (H-TPMVN[Orn(CH(NH2)2)]ENK-OH),Kd,"protein: STAM2 SH3 domain, PDB entry 1uj0",27 µM (active)
CSCC[C@H](NC(=O)[C@H](CCCCN)NC(=O)[C@H](CCC(=O)O)NC(=O)[C@H](CCCCN)NC(=O)[C@H](CCCNC(N)N)NC(=O)[C@@H]1CCCN1C(=O)[C@@H]1CCCN1C(=O)[C@@H](NC(=O)[C@H](CC(C)C)NC(=O)[C@@H]1CCCN1C(=O)[C@@H]1CCCN1C(=O)[C@H](CCC(N)=O)NC(=O)CN)C(C)C)C(=O)N[C@@H](CCCNC(N)N)C(=O)NCC(=O)N[C@@H](CCCCN)C(=O)O (H-GQPPLVPP[Orn(CH(NH2)2)]KEKM[Orn(CH(NH2)2)]GK-OH),Kd,"protein: Grb2-related adaptor protein 2(SH3 domain), PDB entry 1uti",2.4 µM (active)
CC[C@H](C)[C@H](N)C(=O)N[C@@H](CCC(N)=O)C(=O)N1CCC[C@H]1C(=O)N1CCC[C@H]1C(=O)N1CCC[C@H]1C(=O)N[C@H](C(=O)N[C@@H](CC(N)=O)C(=O)N[C@@H](CCCNC(N)N)C(=O)N[C@@H](CC(N)=O)C(=O)N[C@@H](CC(C)C)C(=O)N[C@@H](CCCCN)C(=O)N1CCC[C@H]1C(=O)N[C@@H](CC(=O)O)C(=O)N[C@H](C=O)CCCNC(N)N)C(C)C (H-IQPPPVN[Orn(CH(NH2)2)]NLKPD[Orn(CH(NH2)2)]-aldehyde),Kd,"protein: GROWTH FACTOR RECEPTOR-BOUND PROTEIN 2 SH3 DOMAIN, PDB entry 2vwf",8.7 µM (active)
CN1C=CN(CCCN2c3ccccc3Sc3ccc(C(F)(F)F)cc32)C=C1,Kd,"protein: human calmodulin (CaM), PDB entry 1ctr",1 µM (active)
COC(=O)c1cc(N)cc(-c2c(C)noc2C)c1,Kd,"protein: ATPase family AAA domain-containing protein 2 ATAD2A bromodomain, PDB entry 4tte",202 µM (active)
Cn1cc(O[C@@H]2O[C@H](CO)[C@H](O)[C@H](O)[C@H]2O)c2ccccc21,Kd,"protein: PA-I galactophilic lectin, PDB entry 4ljh",19.4 µM (active)
CC[C@H](C)[C@H](NC(=O)[C@H](Cc1cnc[nH]1)NC(=O)[C@@H](NC(=O)[C@H](CCCNC(N)N)NC(=O)[C@H](CCCCN)NC(=O)[C@@H](N)CCCNC(N)N)[C@@H](C)CC)C(=O)NCC(=O)N1CCC[C@H]1C(=O)NCC(=O)N[C@@H](CCCNC(N)N)C(=O)N[C@@H](C)C(=O)N[C@@H](Cc1ccccc1)C(=O)N[C@@H](Cc1ccc(O)cc1)C(=O)N[C@@H](C)C(=O)N[C@H](C=O)[C@@H](C)O,Kd,"protein: anti-HIV-1 Fab 537-10D, PDB entry 3ghe",1.3 µM (active)
CC(=O)NCCCC[C@H](NC(=O)[C@@H](NC(=O)CNC(=O)CNC(=O)[C@@H](NC(=O)[C@@H](N)CO)[C@@H](C)O)C(C)C)C(=O)N[C@@H](CCCCN)C(=O)N1CCC[C@H]1C(=O)N[C@@H](Cc1cnc[nH]1)C(=O)N[C@@H](CCCNC(N)N)C(=O)N[C@@H](Cc1ccc(O)cc1)C(=O)N[C@@H](CCCCN)C(=O)N[C@@H](CS)C(=O)O,Kd,"protein: Histone acetyltransferase PCAF, PDB entry 2rnx",402 µM (active)
CC(C)[C@H](NC(=O)CNC(=O)CNC(=O)[C@@H](NC(=O)[C@H](C)N)[C@@H](C)O)C(=O)N[C@@H](CCCC[N+](C)(C)C)C(=O)N[C@@H](CCCCN)C(=O)N1CCC[C@H]1C(=O)N[C@@H](Cc1cnc[nH]1)C(=O)N[C@@H](CCCNC(N)N)C(=O)N[C@H](C)Cc1ccc(O)cc1 (H-ATGGV[Lys(Me3)]KPH[Orn(CH(NH2)2)]-X1),Kd,"protein: PHD finger protein 1, PDB entry 2m0o",4.2 µM (active)
